Compound activity as filed in PubChem.
Only some compounds are listed: those with a hit (about 1.2% of all), similar ones and a draw of the others.
Yp Topo-I inh: blocks Yersinia pestis topoisomerase I activity; Y. pestis Topo-I cleavage product accumulation, plate reader; activity, % at 10 µM; 0.064% of 360,000 active; AID 504884; in the data active means activity above about 50%, passing the limit was not always enough; inconclusive means no clear call, values can overlap the other calls
BH1578 lux ind: quorum light induction in luxS cqsA deficient V. cholerae. V. cholerae BH1578 lux reporter, luminescence, 6 h. activation, % at 18.7 µM. 0.16% of 350,000 active; in the data active means activation mostly above about 9.7%, no sharp cut-off; inconclusive means no clear call, values can overlap the other calls; inactive means mostly below about 3.7%
TcdB GH inh: blocks C. difficile toxin B glycohydrolase activity | inhibition, % at 9.99 µM | P18177 | 0.24% of 350,000 active | TcdB glycohydrolase enzymatic assay, plate reader | AID 652162; in the data active means inhibition above about 10%
DUSP3 inh: inhibitors of human VHR1 phosphatase (DUSP3) | P51452 | recombinant VHR phosphatase, pNPP absorbance | inhibition, % at 13.3 µM | 0.52% of 290,000 active | AID 1654; in the data active means inhibition above about 50%
BioA inh-1: blocks M. tuberculosis BioA enzyme activity | purified M. tuberculosis BioA enzyme, plate reader | inhibition, % at 9.99 µM | 0.096% of 360,000 active; in the data active means inhibition above about 40%; inconclusive means no clear call, values can overlap the other calls
PfHsp40 yeast: compounds rescuing yeast from Plasmodium falciparum HSP40 toxicity | S. cerevisiae expressing PfHsp40, growth rescue, ATP luminescence | growth rescue, % at 12.5 µM | 0.68% of 340,000 active; in the data active means growth rescue above about 28%, passing the limit was not always enough; inconclusive means no clear call, values can overlap the other calls;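 further: yeast W303a lacking pdr1 and pdr3 grown in galactose medium; growth measured after three days at 30 °C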
BioA inh-2: Mtb BioA enzyme inhibition; shares compounds with BioA inh-1; purified BioA enzyme, plate reader, dose response; max activity, %; 310 tested, under 10 active;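 further: top concentration of the dilution series was 10 µM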
HepG2 tox 2: kills HepG2 cells; shares compounds with BioA inh-1; HepG2 cytotoxicity, plate reader; max activity, %; 310 tested, under 10 active; AID 651898
3T3 cytotox 5: kills NIH3T3 cells | shares compounds with BioA inh-1 | NIH3T3 cytotoxicity, plate reader | activity change, negative = cytotoxicity, % at 26 µM | 310 tested, under 10 active
Large screens that a line does not name were inactive (follow-up assays come after a bar, where shown). Unless noted, how the calls were made is not given here.

COCCNC(=O)C[C@@H]1CC[C@H]2[C@H](COc3ccc(NC(=O)Nc4cccc(F)c4)cc3C(=O)N2C)O1	none (no result: Yp Topo-I inh, BH1578 lux ind, TcdB GH inh, DUSP3 inh, PfHsp40 yeast)
NS(=O)(=O)c1ccc(Cl)cc1[N+](=O)[O-]	none (no result: BioA inh-1)
COc1ccc(C2CC(c3ccc(OC)cc3)n3nc(NS(C)(=O)=O)nc3N2)cc1 (stereo not drawn)	none
Cc1ccc(C)c(NS(=O)(=O)c2ccc(-c3cnc(C4CC4)o3)cc2)c1	none
CCN(CC)S(=O)(=O)c1ccc(NC(=O)c2ccc(Cl)nc2)cc1	BioA inh-1 52 | BioA inh-2 inactive | HepG2 tox 2 inactive | 3T3 cytotox 5 inactive
CCn1c(=O)c(=O)n(CC)c2cc(S(=O)(=O)Nc3cc(C)ccc3C)ccc21	BioA inh-1 42 | BioA inh-2 inactive | HepG2 tox 2 inactive | 3T3 cytotox 5 inactive
CC(=O)c1ccc(NC(=O)C2CC(=O)N(Cc3ccccc3)C2)cc1 (stereo not drawn)	BioA inh-1 74 (no result: TcdB GH inh) | BioA inh-2 inactive | HepG2 tox 2 inactive | 3T3 cytotox 5 inactive
O=C(COc1ccc2ccc(=O)oc2c1)Nc1cccnc1	BioA inh-1 49 | BioA inh-2 inactive | HepG2 tox 2 inactive | 3T3 cytotox 5 inactive
CSc1nc(N2CCN(c3ccccc3)CC2)cc(N2CCN(c3ccccc3)CC2)n1	none
O=C(c1ccc2c(c1)OCO2)N1CC[C@@H]2[C@H](CO)Nc3ccc(-c4ccc(F)cc4)cc3[C@@H]21	BioA inh-1 90 (no result: Yp Topo-I inh, BH1578 lux ind, DUSP3 inh, PfHsp40 yeast) | BioA inh-2 inactive | HepG2 tox 2 inactive | 3T3 cytotox 5 inactive
COCCNC(=O)C[C@@H]1CC[C@@H]2[C@@H](COc3ccc(NC(=O)Nc4cccc(F)c4)cc3C(=O)N2C)O1	BioA inh-1 40 (no result: Yp Topo-I inh, BH1578 lux ind, DUSP3 inh, PfHsp40 yeast) | BioA inh-2 inactive | HepG2 tox 2 inactive | 3T3 cytotox 5 inactive
N#Cc1ccc(-c2ccc3c(c2)[C@H]2[C@H](CCN2C(=O)c2ccc(F)cc2)[C@H](CO)N3)cc1	none (no result: Yp Topo-I inh, BH1578 lux ind, TcdB GH inh, DUSP3 inh, PfHsp40 yeast)
Cc1cc(NC(=O)CN(C)S(=O)(=O)c2cnc[nH]2)ccc1Br	BioA inh-1 42 | BioA inh-2 inactive | HepG2 tox 2 inactive | 3T3 cytotox 5 inactive
CC(NC(=O)/C=C/c1ccccc1)c1ccccc1 (stereo not drawn)	none
Cc1cc(/C=C(/C#N)C(=O)Nc2ccccc2)c(C)n1-c1cccnc1	BioA inh-1 55 (no result: BH1578 lux ind) | BioA inh-2 inactive | HepG2 tox 2 inactive | 3T3 cytotox 5 inactive
Cc1ccc(Cc2c(-c3ccc(C)cc3)nc3c(Cl)cc(C(F)(F)F)cn23)cc1	none (no result: Yp Topo-I inh, BH1578 lux ind, TcdB GH inh, DUSP3 inh, PfHsp40 yeast)
C[C@H](CO)N1C[C@H](C)[C@@H](CN(C)CC2CCCCC2)Oc2c(NC(=O)Nc3cccc4ccccc34)cccc2C1=O	none (no result: Yp Topo-I inh, BH1578 lux ind, DUSP3 inh, PfHsp40 yeast)
Cc1ccc(S(=O)(=O)N2CCN(C(=O)c3cc(-c4cccs4)nn3-c3ccccc3)CC2)cc1	none (no result: DUSP3 inh)
N#Cc1ccc(-c2ccc3c(c2)[C@@H]2[C@@H](CCN2C(=O)c2ccc(F)cc2)[C@@H](CO)N3)cc1	BioA inh-1 40 (no result: Yp Topo-I inh, BH1578 lux ind, TcdB GH inh, DUSP3 inh, PfHsp40 yeast) | BioA inh-2 inactive | HepG2 tox 2 inactive | 3T3 cytotox 5 inactive
COc1cc(C(=O)NCCNC(=O)c2cnccn2)cc(OC)c1OC	none (no result: BioA inh-1)
Cc1cc(/C=C(\C#N)C(=O)Nc2ccccc2)c(C)n1-c1ccc2c(c1)OCO2	none
Cc1cc(C)c(S(=O)(=O)N2CCN(C(=O)c3ccccc3OCc3c(C)noc3C)CC2)c(C)c1	none (no result: DUSP3 inh)
CCCCn1nnnc1NCc1cccnc1	none (no result: TcdB GH inh)
C[C@H](CO)N1C[C@H](C)[C@@H](CN(C)Cc2ccc3c(c2)OCO3)Oc2ccc(NC(=O)Cn3cnnn3)cc2CC1=O	BioA inh-1 48 (no result: Yp Topo-I inh, BH1578 lux ind, DUSP3 inh, PfHsp40 yeast) | BioA inh-2 inactive | HepG2 tox 2 inactive | 3T3 cytotox 5 inactive
Cc1cccc(-c2nnc(SCC#N)n2-c2ccccc2)c1	BioA inh-1 44 (no result: TcdB GH inh) | BioA inh-2 inactive | HepG2 tox 2 inactive | 3T3 cytotox 5 inactive
Cc1ccccc1S(=O)(=O)NCC[C@H]1CC[C@@H](NC(=O)Nc2cccc(F)c2)[C@H](CO)O1	BioA inh-1 46 (no result: Yp Topo-I inh, BH1578 lux ind, DUSP3 inh, PfHsp40 yeast) | BioA inh-2 inactive | HepG2 tox 2 inactive | 3T3 cytotox 5 inactive
CCOC(=O)CNC(=O)c1sc2ncnc(N3CCc4ccccc4C3)c2c1C	BioA inh-1 63 | BioA inh-2 inactive | HepG2 tox 2 inactive | 3T3 cytotox 5 inactive
Cc1ccc(-c2nn(CCC(=O)Nc3cccnc3)c(=O)c3ccccc23)cc1	BioA inh-1 89 (no result: PfHsp40 yeast) | BioA inh-2 inactive | HepG2 tox 2 inactive | 3T3 cytotox 5 inactive
O=C(NCCCn1ccnc1)c1ccc(Br)cc1	none
O=C(C[C@H]1C[C@H]2c3cc(NC(=O)c4ccc5c(c4)OCO5)ccc3O[C@H]2[C@H](CO)O1)NCc1cc(F)ccc1F	none (no result: Yp Topo-I inh, BH1578 lux ind, DUSP3 inh, PfHsp40 yeast)
COc1ccc(C(=O)Nc2cccc(NC(=O)c3cccs3)c2)cc1	BioA inh-1 59 | BioA inh-2 inactive | HepG2 tox 2 inactive | 3T3 cytotox 5 inactive
C=CCn1c(SCc2c(C(=O)OC)sc(N)c2C(=O)OC)nnc1-c1ccc(Br)cc1	BioA inh-1 59 (no result: TcdB GH inh) | BioA inh-2 inactive | HepG2 tox 2 inactive | 3T3 cytotox 5 inactive
COCCNC(=O)C[C@@H]1CC[C@@H]2[C@H](COc3ccc(NC(=O)Nc4cccc(F)c4)cc3C(=O)N2C)O1	BioA inh-1 45 (no result: Yp Topo-I inh, BH1578 lux ind, DUSP3 inh, PfHsp40 yeast) | BioA inh-2 inconclusive | HepG2 tox 2 inactive | 3T3 cytotox 5 inactive
COCCNC(=O)C[C@H]1CC[C@@H]2[C@@H](COc3ccc(NC(=O)Nc4cccc(F)c4)cc3C(=O)N2C)O1	BioA inh-1 55 (no result: Yp Topo-I inh, BH1578 lux ind, DUSP3 inh, PfHsp40 yeast) | BioA inh-2 inactive | HepG2 tox 2 inactive | 3T3 cytotox 5 inactive
COC(=O)c1ccccc1NC(=O)C1CC=CCC1C(=O)O (stereo not drawn)	none (no result: TcdB GH inh)
COc1ccc(NC(=O)c2cc(-c3ccccc3)oc2C)cc1	none (no result: TcdB GH inh, BioA inh-1)
O=C(C[C@H]1CC[C@@H]2[C@H](COC[C@H](O)CN2Cc2ccncc2)O1)NCC1CC1	none (no result: Yp Topo-I inh, BH1578 lux ind, DUSP3 inh, PfHsp40 yeast)
S=C(NCCN1CCOCC1)N/N=C/c1cccs1	none (no result: DUSP3 inh, BioA inh-1)
